From PubChem BioAssay AID1159580 (chemical genetic matrix, 2015)
The campaign covered roughly 5,500 compounds. About 2,000 (36%) were called active. Inconclusive results (about 18%) are left out. Cut-off read from the data, not from the text of the source: active = normalized growth mostly below about 0.91 (no sharp cut-off); inconclusive = no clear call, values can overlap the other calls; inactive = mostly above about 0.92. The list shows a part of the results.

Assay: chemical genetic growth profiling, strain panel (AID 1159580);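 note: tested at 20 µM; growth read once vehicle control cultures reached saturation at 30 °C; 1 = growth at the plate median or of vehicle wells; lower values mean less growth of the strain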
Conditions: growth OD

Measured: normalized growth

COc1ccc(-c2oc3c(CC=C(C)C)c(O[C@@H]4O[C@H](CO)[C@@H](O)[C@H](O)[C@H]4O)cc(O)c3c(=O)c2O[C@@H]2O[C@@H](C)[C@H](O)[C@@H](O)[C@H]2O)cc1
inactive: S. cerevisiae deletion strains, locus YJR066W, strain TOR1, active compounds read low 0.949 | S. cerevisiae deletion strains, locus YKL009W, strain mrt4, active compounds read low 0.963 | S. cerevisiae deletion strains, locus YKL068W, active compounds read low 0.986 | S. cerevisiae deletion strains, locus YKL085W, strain MDH1 (second series), active compounds read low 0.975 | S. cerevisiae deletion strains, locus YKL085W, strain MDH1, active compounds read low 0.975 | S. cerevisiae deletion strains, locus YKL160W, strain elf1, active compounds read low 1 | S. cerevisiae deletion strains, locus YKL190W, strain CNB1, active compounds read low 1.02 | S. cerevisiae deletion strains, locus YKR001C, strain vps1, active compounds read low 0.993 | S. cerevisiae deletion strains, locus YKR026C, strain gcn3, active compounds read low 1.04 | S. cerevisiae deletion strains, locus YKR091W, strain srl3, active compounds read low 1.03 | S. cerevisiae deletion strains, locus YLL001W, strain dnm1, active compounds read low 1.01 | S. cerevisiae deletion strains, locus YLL026W, active compounds read low 1.04 | S. cerevisiae deletion strains, locus YLL041C, strain sdh2, active compounds read low 1.04 | S. cerevisiae deletion strains, locus YLR027C, strain aat2, active compounds read low 1.03 | S. cerevisiae deletion strains, locus YLR039C, strain RIC1, active compounds read low 1.01 | S. cerevisiae deletion strains, locus YLR058C, strain SHM2, active compounds read low 0.988 | S. cerevisiae deletion strains, locus YLR102C, strain apc9, active compounds read low 0.974 | S. cerevisiae deletion strains, locus YLR113W, strain HOG1, active compounds read low 1.04 | S. cerevisiae deletion strains, locus YLR221C, strain rsa3, active compounds read low 1.04 | S. cerevisiae deletion strains, locus YLR258W, strain gsy2, active compounds read low 1.01 | S. cerevisiae deletion strains, locus YLR262C, strain YPT6 (second series), active compounds read low 1.05 | S. cerevisiae deletion strains, locus YLR262C, strain YPT6, active compounds read low 0.971 | S. cerevisiae deletion strains, locus YLR268W, strain sec22, active compounds read low 0.969 | S. cerevisiae deletion strains, locus YLR320W, strain mms22, active compounds read low 1.04 | S. cerevisiae deletion strains, locus YLR330W, strain CHS5, active compounds read low 1.01 | S. cerevisiae deletion strains, locus YLR342W, strain FKS1 (second series), active compounds read low 1.06 | S. cerevisiae deletion strains, locus YLR342W, strain FKS1, active compounds read low 1.04 | S. cerevisiae deletion strains, locus YLR357W, strain rsc2, active compounds read low 1.02 | S. cerevisiae deletion strains, locus YLR370C, strain arc18, active compounds read low 1.02 | S. cerevisiae deletion strains, locus YLR371W, strain rom2, active compounds read low 0.965 | S. cerevisiae deletion strains, locus YLR384C, strain iki3, active compounds read low 1.01 | S. cerevisiae deletion strains, locus YLR418C, strain cdc73, active compounds read low 0.998 | S. cerevisiae deletion strains, locus YML016C, strain PPZ1, active compounds read low 1 | S. cerevisiae deletion strains, locus YML032C, strain rad52, active compounds read low 1 | S. cerevisiae deletion strains, locus YML120C, strain ndi1, active compounds read low 1.02 | S. cerevisiae deletion strains, locus YML124C, strain tub3, active compounds read low 0.975 | S. cerevisiae deletion strains, locus YMR058W, strain fet3, active compounds read low 1.04 | S. cerevisiae deletion strains, locus YMR078C, strain ctf18, active compounds read low 0.977 | S. cerevisiae deletion strains, locus YMR125W, strain sto1, active compounds read low 1.04 | S. cerevisiae deletion strains, locus YMR129W, active compounds read low 1.04 | S. cerevisiae deletion strains, locus YMR205C, strain PFK2, active compounds read low 1.04 | S. cerevisiae deletion strains, locus YMR223W, strain ubp8, active compounds read low 0.979 | S. cerevisiae deletion strains, locus YMR231W, strain pep5, active compounds read low 1 | S. cerevisiae deletion strains, locus YMR263W, strain SAP30, active compounds read low 1 | S. cerevisiae deletion strains, locus YMR307W, strain GAS1, active compounds read low 1.15 | S. cerevisiae deletion strains, locus YNL067W, strain RPL9B, active compounds read low 0.963 | S. cerevisiae deletion strains, locus YNL071W, strain lat1, active compounds read low 1.03 | S. cerevisiae deletion strains, locus YNL128W, strain TEP1, active compounds read low 0.974 | S. cerevisiae deletion strains, locus YNL183C, strain NPR1, active compounds read low 0.952 | S. cerevisiae deletion strains, locus YNL209W, strain ssb2, active compounds read low 1.03 | S. cerevisiae deletion strains, locus YNL233W, strain BNI4, active compounds read low 0.99 | S. cerevisiae deletion strains, locus YNL248C, strain rpa49, active compounds read low 1.04 | S. cerevisiae deletion strains, locus YNL250W, strain rad50, active compounds read low 0.93 | S. cerevisiae deletion strains, locus YNL271C, strain bni1, active compounds read low 0.965 | S. cerevisiae deletion strains, locus YNL298W, strain CLA4, active compounds read low 0.981 | S. cerevisiae deletion strains, locus YNL307C, strain MCK1, active compounds read low 0.979 | S. cerevisiae deletion strains, locus YNL322C, strain KRE1 (second series), active compounds read low 1.03 | S. cerevisiae deletion strains, locus YNR049C, strain mso1, active compounds read low 1.03 | S. cerevisiae deletion strains, locus YNR052C, strain pop2, active compounds read low 0.984 | S. cerevisiae deletion strains, locus YOL012C, strain htz1 0.851 | S. cerevisiae deletion strains, locus YOL147C, strain pex11, active compounds read low 0.989 | S. cerevisiae deletion strains, locus YOR001W, strain rrp6, active compounds read low 1.05 | S. cerevisiae deletion strains, locus YOR061W, strain CKA2, active compounds read low 0.992 | S. cerevisiae deletion strains, locus YOR069W, strain VPS5, active compounds read low 0.999 | S. cerevisiae deletion strains, locus YOR070C, strain gyp1, active compounds read low 1.01 | S. cerevisiae deletion strains, locus YOR080W, strain dia2, active compounds read low 1.04 | S. cerevisiae deletion strains, locus YOR083W, strain WHI5, active compounds read low 0.988 | S. cerevisiae deletion strains, locus YOR106W, strain vam3, active compounds read low 0.989 | S. cerevisiae deletion strains, locus YOR136W, strain idh2, active compounds read low 0.985 | S. cerevisiae deletion strains, locus YOR144C, strain elg1, active compounds read low 1 | S. cerevisiae deletion strains, locus YOR184W, strain ser1, active compounds read low 0.984 | S. cerevisiae deletion strains, locus YOR231W, strain MKK1, active compounds read low 1.02 | S. cerevisiae deletion strains, locus YOR265W, strain rbl2, active compounds read low 1.02 | S. cerevisiae deletion strains, locus YOR270C, strain vph1, active compounds read low 0.999 | S. cerevisiae deletion strains, locus YOR290C, strain snf2, active compounds read low 0.981 | S. cerevisiae deletion strains, locus YOR316C, strain cot1, active compounds read low 0.976 | S. cerevisiae deletion strains, locus YPL051W, strain arl3, active compounds read low 1.02 | S. cerevisiae deletion strains, locus YPL055C, strain LGE1, active compounds read low 1 | S. cerevisiae deletion strains, locus YPL078C, strain atp4, active compounds read low 0.986 | S. cerevisiae deletion strains, locus YPL106C, strain sse1, active compounds read low 1.04 | S. cerevisiae deletion strains, locus YPL240C, strain hsp82, active compounds read low 1.02 | S. cerevisiae deletion strains, locus YPL241C, strain CIN2, active compounds read low 0.99 | S. cerevisiae deletion strains, locus YPL256C, strain CLN2, active compounds read low 1 | S. cerevisiae deletion strains, locus YPR119W, strain clb2, active compounds read low 0.98 | S. cerevisiae deletion strains, locus YPR141C, strain kar3, active compounds read low 0.968 | S. cerevisiae deletion strains, locus YPR163C, strain tif3, active compounds read low 0.978 | S. cerevisiae deletion strains, locus YPR167C, strain met16, active compounds read low 0.983 | S. cerevisiae deletion strains, strain wtn01, active compounds read low 0.986 | S. cerevisiae strains, strain wild type, active compounds read low 1.01
